# Test results as given in PMC7862700, “An all-to-all approach to the identification of sequence-specific readers for epigenetic DNA modifications on cytosine”.
# Columns and labels:
# Test in all cases: DAPPL (digital affinity profiling via proximity ligation, sequencing); 10 mM Tris-HCl pH 7.5, 50 mM NaCl, 1 mM DTT, 4% glycerol, room temperature, 30 min; GST-TFs on glutathione beads, 16-mer random dsDNA library, 0.1% formaldehyde crosslink after washing; high values mean tight binding
# FEV = target: T1, FEV (Homo sapiens, UniProt Q99581 1-238); conditions: protein: recombinant; tags: N-terminal GST; dsDNA, one strand shown
# T1 sequence: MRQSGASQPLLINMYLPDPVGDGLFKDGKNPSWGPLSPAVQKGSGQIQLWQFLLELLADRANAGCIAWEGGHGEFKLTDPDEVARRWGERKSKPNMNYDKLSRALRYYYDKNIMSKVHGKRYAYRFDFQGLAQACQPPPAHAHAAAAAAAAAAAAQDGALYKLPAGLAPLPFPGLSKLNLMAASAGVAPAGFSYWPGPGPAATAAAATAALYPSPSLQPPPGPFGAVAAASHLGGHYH
# In short: (§1)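 Sequencing on an Illumina NextSeq500 followed washing, crosslinking with 0.1% formaldehyde, proximity ligation (BsaI/T4 ligase, 1 h, 37 °C) and PCR amplification of pools that had been incubated for 30 min at room temperature with 200 nmole of a random double-stranded 16-mer DNA library in Tris/NaCl/DTT/glycerol buffer. Each pool held DNA-barcoded human transcription factors, expressed in yeast as GST fusions and captured on glutathione beads, plus a tag-only sample. Binding signal is a hexamer's read frequency for a factor divided by its frequency in the tag-only sample.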
# ETV5 = ETV5 (Homo sapiens, UniProt P41161 1-510); conditions: protein: recombinant; tags: N-terminal GST; dsDNA, one strand shown
# In short: as §1
# HSF1 = HSF1 (Homo sapiens, UniProt Q00613 1-529); conditions: protein: recombinant; tags: N-terminal GST; chain copies: 3; dsDNA, one strand shown
# In short: as §1
# SPIC = target: T2, SPIC (Homo sapiens, UniProt Q8N5J4 1-248); conditions: protein: recombinant; tags: N-terminal GST; dsDNA, one strand shown
# T2 sequence: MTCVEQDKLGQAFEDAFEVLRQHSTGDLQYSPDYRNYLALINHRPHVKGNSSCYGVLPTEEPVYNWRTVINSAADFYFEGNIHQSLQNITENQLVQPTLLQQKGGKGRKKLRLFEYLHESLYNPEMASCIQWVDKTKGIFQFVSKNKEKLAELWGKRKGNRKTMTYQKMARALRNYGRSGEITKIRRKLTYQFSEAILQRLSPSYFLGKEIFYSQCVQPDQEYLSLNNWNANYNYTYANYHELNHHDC
# In short: as §1
# ELF4 = ELF4 (Homo sapiens, UniProt Q99607 1-663); conditions: protein: recombinant; tags: N-terminal GST; dsDNA, one strand shown
# In short: as §1
# ELK4 = target: T3, ELK4 (Homo sapiens, UniProt P28324-2 1-405); conditions: protein: recombinant; tags: N-terminal GST; dsDNA, one strand shown
# T3 sequence: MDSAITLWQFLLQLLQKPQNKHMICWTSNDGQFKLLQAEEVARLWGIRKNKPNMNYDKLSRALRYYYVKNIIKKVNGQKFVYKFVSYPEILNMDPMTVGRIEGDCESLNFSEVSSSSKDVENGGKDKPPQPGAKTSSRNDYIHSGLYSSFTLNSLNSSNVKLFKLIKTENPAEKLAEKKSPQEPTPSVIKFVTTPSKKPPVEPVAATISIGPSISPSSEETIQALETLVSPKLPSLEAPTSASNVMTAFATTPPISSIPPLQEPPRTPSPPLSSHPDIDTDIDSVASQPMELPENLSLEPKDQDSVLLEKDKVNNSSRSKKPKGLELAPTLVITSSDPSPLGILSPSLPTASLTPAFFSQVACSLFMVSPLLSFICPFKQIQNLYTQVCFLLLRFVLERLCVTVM
# In short: as §1
# ETV2 = target: T4, ETV2 (Homo sapiens, UniProt O00321 1-342); conditions: protein: recombinant; tags: N-terminal GST; dsDNA, one strand shown
# T4 sequence: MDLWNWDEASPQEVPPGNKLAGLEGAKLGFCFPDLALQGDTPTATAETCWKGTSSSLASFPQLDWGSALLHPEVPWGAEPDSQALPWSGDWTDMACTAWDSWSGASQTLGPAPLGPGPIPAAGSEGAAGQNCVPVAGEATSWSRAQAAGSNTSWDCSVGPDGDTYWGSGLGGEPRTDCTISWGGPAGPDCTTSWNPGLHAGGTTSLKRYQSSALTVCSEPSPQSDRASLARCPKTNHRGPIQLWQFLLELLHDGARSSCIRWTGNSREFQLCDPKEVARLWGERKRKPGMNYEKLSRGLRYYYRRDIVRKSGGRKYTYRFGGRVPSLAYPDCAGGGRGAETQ
# In short: as §1
# ELF3 = target: T5, ELF3 (Homo sapiens, UniProt P78545 1-371); conditions: protein: recombinant; tags: N-terminal GST; dsDNA, one strand shown
# T5 sequence: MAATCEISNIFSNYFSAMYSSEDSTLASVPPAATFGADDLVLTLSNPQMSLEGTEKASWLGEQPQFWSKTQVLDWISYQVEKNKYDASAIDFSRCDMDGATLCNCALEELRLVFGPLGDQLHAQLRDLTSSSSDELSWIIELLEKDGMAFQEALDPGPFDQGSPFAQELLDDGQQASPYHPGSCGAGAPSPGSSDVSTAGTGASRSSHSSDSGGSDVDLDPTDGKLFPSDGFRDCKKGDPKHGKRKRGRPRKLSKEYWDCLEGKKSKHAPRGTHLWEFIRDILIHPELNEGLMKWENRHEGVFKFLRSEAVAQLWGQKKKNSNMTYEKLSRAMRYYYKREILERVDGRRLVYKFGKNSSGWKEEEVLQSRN
# In short: as §1
# ETV1 = ETV1 (Homo sapiens, UniProt P50549 1-477); conditions: protein: recombinant; tags: N-terminal GST; dsDNA, one strand shown
# In short: as §1
# ERF = target: T6, ERF (Homo sapiens, UniProt P50548 1-548); conditions: protein: recombinant; tags: N-terminal GST; dsDNA, one strand shown
# T6 sequence: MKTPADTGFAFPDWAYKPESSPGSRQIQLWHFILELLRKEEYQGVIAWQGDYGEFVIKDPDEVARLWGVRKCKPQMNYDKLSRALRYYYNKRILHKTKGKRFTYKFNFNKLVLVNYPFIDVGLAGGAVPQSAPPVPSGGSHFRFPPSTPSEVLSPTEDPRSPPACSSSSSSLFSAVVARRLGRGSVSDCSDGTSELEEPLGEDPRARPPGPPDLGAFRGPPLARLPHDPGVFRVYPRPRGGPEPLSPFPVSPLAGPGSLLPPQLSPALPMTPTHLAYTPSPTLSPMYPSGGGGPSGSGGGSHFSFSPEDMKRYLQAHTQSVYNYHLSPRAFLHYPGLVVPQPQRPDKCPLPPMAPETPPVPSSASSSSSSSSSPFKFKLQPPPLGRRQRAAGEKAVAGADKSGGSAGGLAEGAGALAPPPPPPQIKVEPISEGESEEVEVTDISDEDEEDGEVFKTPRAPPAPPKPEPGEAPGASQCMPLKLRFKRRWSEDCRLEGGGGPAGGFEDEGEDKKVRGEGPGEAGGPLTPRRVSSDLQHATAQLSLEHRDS
# In short: as §1
# ETV3L = target: T7, ETV3L (Homo sapiens, UniProt Q6ZN32 1-361); conditions: protein: recombinant; tags: N-terminal GST; dsDNA, one strand shown
# T7 sequence: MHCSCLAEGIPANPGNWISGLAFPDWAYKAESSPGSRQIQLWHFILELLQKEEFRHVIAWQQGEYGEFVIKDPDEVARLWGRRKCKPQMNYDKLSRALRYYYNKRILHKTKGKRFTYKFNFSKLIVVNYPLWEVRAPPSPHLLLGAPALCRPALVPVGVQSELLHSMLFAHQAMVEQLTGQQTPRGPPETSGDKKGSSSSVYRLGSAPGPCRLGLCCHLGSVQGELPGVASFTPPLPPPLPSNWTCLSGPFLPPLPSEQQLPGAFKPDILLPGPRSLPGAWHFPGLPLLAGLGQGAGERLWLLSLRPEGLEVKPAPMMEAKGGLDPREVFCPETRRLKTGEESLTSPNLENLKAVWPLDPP
# In short: as §1
# ETS2 = target: T8, ETS2 (Homo sapiens, UniProt P15036 1-469); conditions: protein: recombinant; tags: N-terminal GST; dsDNA, one strand shown
# T8 sequence: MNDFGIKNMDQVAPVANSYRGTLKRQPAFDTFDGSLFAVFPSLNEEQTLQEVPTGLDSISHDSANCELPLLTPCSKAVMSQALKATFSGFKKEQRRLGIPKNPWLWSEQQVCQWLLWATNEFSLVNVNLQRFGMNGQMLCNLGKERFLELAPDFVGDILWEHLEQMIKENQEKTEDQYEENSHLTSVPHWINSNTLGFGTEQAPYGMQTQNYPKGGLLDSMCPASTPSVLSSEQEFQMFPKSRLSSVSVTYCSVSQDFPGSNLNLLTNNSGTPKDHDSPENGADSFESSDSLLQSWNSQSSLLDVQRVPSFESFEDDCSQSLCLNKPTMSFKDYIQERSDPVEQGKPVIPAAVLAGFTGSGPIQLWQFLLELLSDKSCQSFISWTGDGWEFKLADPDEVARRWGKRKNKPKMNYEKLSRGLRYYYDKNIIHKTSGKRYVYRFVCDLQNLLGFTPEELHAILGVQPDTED
# In short: as §1
# SPDEF = target: T9, SPDEF (Homo sapiens, UniProt O95238 1-335); conditions: protein: recombinant; tags: N-terminal GST; dsDNA, one strand shown
# T9 sequence: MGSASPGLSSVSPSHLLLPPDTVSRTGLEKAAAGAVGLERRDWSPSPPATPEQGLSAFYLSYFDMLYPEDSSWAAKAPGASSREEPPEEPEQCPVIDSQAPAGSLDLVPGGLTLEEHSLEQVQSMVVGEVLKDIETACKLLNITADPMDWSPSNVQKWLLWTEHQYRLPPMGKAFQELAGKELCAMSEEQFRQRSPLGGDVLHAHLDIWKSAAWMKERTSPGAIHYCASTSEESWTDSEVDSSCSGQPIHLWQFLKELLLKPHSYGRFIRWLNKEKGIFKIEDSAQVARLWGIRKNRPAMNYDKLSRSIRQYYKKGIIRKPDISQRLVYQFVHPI
# In short: as §1
# ETV7 = target: T10, ETV7 (Homo sapiens, UniProt Q9Y603 1-341); conditions: protein: recombinant; tags: N-terminal GST; dsDNA, one strand shown
# T10 sequence: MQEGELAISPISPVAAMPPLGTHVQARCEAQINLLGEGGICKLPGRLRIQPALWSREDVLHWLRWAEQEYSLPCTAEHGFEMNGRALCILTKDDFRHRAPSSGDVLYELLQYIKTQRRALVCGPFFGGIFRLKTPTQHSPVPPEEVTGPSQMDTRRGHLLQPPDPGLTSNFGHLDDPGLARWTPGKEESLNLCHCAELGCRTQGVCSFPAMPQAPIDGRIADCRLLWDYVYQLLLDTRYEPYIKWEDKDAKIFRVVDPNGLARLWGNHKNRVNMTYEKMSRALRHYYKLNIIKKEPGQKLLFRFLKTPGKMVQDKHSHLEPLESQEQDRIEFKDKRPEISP
# In short: as §1
# ELF5 = target: T11, ELF5 (Homo sapiens, UniProt Q9UKW6-2 1-255); conditions: protein: recombinant; tags: N-terminal GST; dsDNA, one strand shown
# T11 sequence: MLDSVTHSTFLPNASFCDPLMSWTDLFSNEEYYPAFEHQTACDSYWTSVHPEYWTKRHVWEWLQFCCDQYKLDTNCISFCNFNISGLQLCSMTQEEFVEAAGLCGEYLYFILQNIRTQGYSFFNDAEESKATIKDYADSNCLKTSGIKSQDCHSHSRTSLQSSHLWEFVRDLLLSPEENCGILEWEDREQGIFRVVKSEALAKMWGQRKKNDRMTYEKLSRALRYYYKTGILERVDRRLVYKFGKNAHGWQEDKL
# In short: as §1
# ETV3 = target: T12, ETV3 (Homo sapiens, UniProt P41162-2 1-143); conditions: protein: recombinant; tags: N-terminal GST; dsDNA, one strand shown
# T12 sequence: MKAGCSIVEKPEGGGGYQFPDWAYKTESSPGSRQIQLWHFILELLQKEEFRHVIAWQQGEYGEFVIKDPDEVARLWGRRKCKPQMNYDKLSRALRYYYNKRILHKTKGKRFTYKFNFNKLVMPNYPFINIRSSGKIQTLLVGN
# In short: as §1
# ETV6 = ETV6 (Homo sapiens, UniProt P41212 1-452); conditions: protein: recombinant; tags: N-terminal GST; dsDNA, one strand shown
# In short: as §1
# ELF4, sequence (Q99607 whole entry): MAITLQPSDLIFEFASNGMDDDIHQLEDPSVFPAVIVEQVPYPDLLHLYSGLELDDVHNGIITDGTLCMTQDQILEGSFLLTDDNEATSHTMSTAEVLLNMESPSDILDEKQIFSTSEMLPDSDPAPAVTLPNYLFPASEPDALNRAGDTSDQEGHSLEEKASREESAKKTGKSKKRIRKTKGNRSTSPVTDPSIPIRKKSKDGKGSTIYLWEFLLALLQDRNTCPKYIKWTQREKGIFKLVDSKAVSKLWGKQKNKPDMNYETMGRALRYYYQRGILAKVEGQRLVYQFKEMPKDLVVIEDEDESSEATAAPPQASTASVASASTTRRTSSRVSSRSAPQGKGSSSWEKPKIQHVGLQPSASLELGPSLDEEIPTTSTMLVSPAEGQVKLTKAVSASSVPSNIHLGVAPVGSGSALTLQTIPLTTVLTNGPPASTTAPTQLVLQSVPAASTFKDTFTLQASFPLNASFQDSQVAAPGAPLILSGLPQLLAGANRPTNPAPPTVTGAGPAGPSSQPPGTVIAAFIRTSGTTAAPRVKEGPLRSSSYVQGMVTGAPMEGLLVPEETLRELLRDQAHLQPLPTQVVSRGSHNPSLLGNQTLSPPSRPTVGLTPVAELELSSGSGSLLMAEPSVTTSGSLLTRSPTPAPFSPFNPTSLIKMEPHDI
# ETV1, sequence (P50549 whole entry): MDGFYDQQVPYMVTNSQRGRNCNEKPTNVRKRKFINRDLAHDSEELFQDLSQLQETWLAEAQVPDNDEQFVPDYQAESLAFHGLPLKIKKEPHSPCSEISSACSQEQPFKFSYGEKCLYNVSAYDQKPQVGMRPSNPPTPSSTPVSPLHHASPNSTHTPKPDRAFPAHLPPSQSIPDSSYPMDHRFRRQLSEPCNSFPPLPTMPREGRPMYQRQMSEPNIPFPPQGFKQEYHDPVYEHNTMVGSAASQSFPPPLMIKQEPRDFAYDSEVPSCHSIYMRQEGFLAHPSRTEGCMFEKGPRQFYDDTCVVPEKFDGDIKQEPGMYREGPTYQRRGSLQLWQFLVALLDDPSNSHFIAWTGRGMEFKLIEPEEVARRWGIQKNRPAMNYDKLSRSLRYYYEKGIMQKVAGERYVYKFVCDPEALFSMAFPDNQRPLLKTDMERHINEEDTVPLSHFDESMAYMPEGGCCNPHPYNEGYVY
# ETV6, sequence (P41212 whole entry): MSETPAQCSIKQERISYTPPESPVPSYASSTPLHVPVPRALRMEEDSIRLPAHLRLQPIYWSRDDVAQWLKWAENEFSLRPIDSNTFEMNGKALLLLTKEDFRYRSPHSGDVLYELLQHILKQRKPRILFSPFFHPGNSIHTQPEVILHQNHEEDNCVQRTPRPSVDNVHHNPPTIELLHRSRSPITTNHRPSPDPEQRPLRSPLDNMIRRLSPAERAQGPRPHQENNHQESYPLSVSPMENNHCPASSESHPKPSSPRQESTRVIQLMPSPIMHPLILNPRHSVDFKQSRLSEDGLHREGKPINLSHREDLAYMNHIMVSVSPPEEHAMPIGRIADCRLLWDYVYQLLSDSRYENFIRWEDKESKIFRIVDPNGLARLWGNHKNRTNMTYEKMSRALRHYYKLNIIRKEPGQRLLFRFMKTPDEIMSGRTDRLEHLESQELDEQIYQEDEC
# ETV5, sequence (P41161 whole entry): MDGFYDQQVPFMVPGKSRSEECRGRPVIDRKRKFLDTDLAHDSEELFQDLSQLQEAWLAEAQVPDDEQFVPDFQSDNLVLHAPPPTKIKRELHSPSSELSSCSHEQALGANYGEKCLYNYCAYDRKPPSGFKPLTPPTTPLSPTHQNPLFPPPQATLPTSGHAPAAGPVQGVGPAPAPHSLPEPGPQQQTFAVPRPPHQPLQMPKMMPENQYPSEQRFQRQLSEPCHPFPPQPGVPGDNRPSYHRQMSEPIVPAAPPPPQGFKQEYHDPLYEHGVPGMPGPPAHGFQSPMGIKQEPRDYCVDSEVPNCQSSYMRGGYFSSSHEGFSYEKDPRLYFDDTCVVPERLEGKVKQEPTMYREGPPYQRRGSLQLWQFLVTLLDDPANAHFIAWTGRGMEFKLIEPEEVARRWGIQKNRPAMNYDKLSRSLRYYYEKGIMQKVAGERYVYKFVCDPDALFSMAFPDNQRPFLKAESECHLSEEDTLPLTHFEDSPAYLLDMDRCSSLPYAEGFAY
# HSF1, sequence (Q00613 whole entry): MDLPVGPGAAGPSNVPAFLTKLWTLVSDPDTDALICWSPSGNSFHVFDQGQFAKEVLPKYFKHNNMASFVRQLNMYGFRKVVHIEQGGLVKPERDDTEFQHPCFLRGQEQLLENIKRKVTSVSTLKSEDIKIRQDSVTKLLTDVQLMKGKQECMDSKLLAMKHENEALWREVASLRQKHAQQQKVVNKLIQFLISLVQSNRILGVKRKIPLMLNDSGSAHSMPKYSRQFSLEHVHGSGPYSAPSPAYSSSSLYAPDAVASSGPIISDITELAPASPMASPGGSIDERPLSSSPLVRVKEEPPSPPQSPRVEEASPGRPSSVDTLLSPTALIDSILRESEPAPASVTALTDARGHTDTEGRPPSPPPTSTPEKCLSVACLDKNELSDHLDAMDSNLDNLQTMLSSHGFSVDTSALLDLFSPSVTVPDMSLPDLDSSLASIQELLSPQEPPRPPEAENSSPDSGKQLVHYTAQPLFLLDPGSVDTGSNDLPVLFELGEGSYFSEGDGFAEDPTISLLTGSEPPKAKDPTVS
Sequence,binding signal (FEV),binding signal (ETV5),binding signal (HSF1),binding signal (SPIC),binding signal (ELF4),binding signal (ELK4),binding signal (ETV2),binding signal (ELF3),binding signal (ETV1),binding signal (ERF),binding signal (ETV3L),binding signal (ETS2),binding signal (SPDEF),binding signal (ETV7),binding signal (ELF5),binding signal (ETV3),binding signal (ETV6)
GAAGCA,"1.29 fold enrichment (6-mer frequency, TF over GST control)","1.41 fold enrichment (6-mer frequency, TF over GST control)","1.06 fold enrichment (6-mer frequency, TF over GST control)","1.19 fold enrichment (6-mer frequency, TF over GST control)","1.27 fold enrichment (6-mer frequency, TF over GST control)","1.2 fold enrichment (6-mer frequency, TF over GST control)","1.37 fold enrichment (6-mer frequency, TF over GST control)","1.27 fold enrichment (6-mer frequency, TF over GST control)","1.41 fold enrichment (6-mer frequency, TF over GST control)","1.24 fold enrichment (6-mer frequency, TF over GST control)","1.18 fold enrichment (6-mer frequency, TF over GST control)","1.32 fold enrichment (6-mer frequency, TF over GST control)","1.33 fold enrichment (6-mer frequency, TF over GST control)","1.37 fold enrichment (6-mer frequency, TF over GST control)","1.4 fold enrichment (6-mer frequency, TF over GST control)","1.36 fold enrichment (6-mer frequency, TF over GST control)","1.43 fold enrichment (6-mer frequency, TF over GST control)"
CCACTC,"1.27 fold enrichment (6-mer frequency, TF over GST control)","1.23 fold enrichment (6-mer frequency, TF over GST control)","1.05 fold enrichment (6-mer frequency, TF over GST control)","1.27 fold enrichment (6-mer frequency, TF over GST control)","1.29 fold enrichment (6-mer frequency, TF over GST control)","1.49 fold enrichment (6-mer frequency, TF over GST control)","1.18 fold enrichment (6-mer frequency, TF over GST control)","1.14 fold enrichment (6-mer frequency, TF over GST control)","1.17 fold enrichment (6-mer frequency, TF over GST control)","1.13 fold enrichment (6-mer frequency, TF over GST control)","1.28 fold enrichment (6-mer frequency, TF over GST control)","1.21 fold enrichment (6-mer frequency, TF over GST control)","1.26 fold enrichment (6-mer frequency, TF over GST control)","1.21 fold enrichment (6-mer frequency, TF over GST control)","1.19 fold enrichment (6-mer frequency, TF over GST control)","1.14 fold enrichment (6-mer frequency, TF over GST control)","1.13 fold enrichment (6-mer frequency, TF over GST control)"
